This note sets out measurements from PubChem BioAssay AID624171 (National Center for Advancing Translational Sciences (NCATS), 2012).

Among all 410,000 compounds or so, about 1,200 (0.29%) were called active. Roughly 2% stayed inconclusive and do not appear here. Shown is part of a subset that was picked to be rich in actives. Entries that show only a call come without a potency. Unmarked numbers belong to inactive results. Calls follow the shape of the dose curve; as a rule, active = well fitted activation curve with a large enough effect; inconclusive = small, poorly fitted or top-dose-only effect; inactive = flat fitted curve, though single readings scatter.
Potency is read from the fitted curve at half-maximal effect.

This assay is described as follows: qHTS of Nrf2 Activators. Also: nearly all actives have a fitted effect of over 65% in size. The note with it: AREc32 ARE-luciferase reporter (MCF7-derived line), luminescence, 24 h; series mostly up to 46.1 µM. The method, boiled down: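 Reporter line AREc32 (ARE-Fluc), seeded overnight in OPTI-MEM with 5% FBS; compound pin-transferred, 24 hr at 37 deg C, 5% CO2; luminescent read-out.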
Background: Quantitative high-throughput screening tests each substance at several concentrations.
Regarding `O=C(/C=C/c1cccc([N+](=O)[O-])c1)OCC(=O)N1CCOCC1`, the Potency entry was “inactive”.
On the same count and under the same terms, as for `COc1ccc(-c2nc3c4ccccc4n(CC(=O)Nc4ccc(C(C)=O)cc4)c(=O)n3n2)cc1`, the entry is “inactive”; as for `Fc1ccc(CSc2nnc(-c3cc4c(s3)-c3ccccc3CC4)o2)cc1`, “inactive”.
Same read-out and setting: as for `COc1cccc(C(=O)N(Cc2cccc(Cl)c2)Cc2ccco2)c1`, the entry is “inactive”; as for `Cc1cc(C)cc(NC(=O)c2cnc3sc(N4CCCC4)nn3c2=O)c1`, “inactive”.
In the case of `CCOc1ccc(CCNC(=O)c2csc3c2CCCCC3)cc1`, the Potency entry is “inactive”.
On the same count and under the same terms, as for `O=C(Nc1ccc(Cl)cc1)c1csc([C@@H]2O[C@H](CO)[C@H](O)[C@H](O)[C@H]2O)n1`, the entry is “inactive”.
On the same count and under the same terms, as for `COc1ccccc1CNC(=O)CCCCn1c(=O)c2ccccc2n(CC(=O)Nc2cc(Cl)ccc2C)c1=O`, the entry is “inactive”; as for `N#CC(=C1SC=CS1)c1nc(-c2ccccc2)cs1`, 7.08 µM (active).
Same read-out and setting: the value for `CCn1cc(C(=O)N2CCN(c3cc(Cl)ccc3C)CC2)c(=O)c2cc(S(=O)(=O)N3CCCC3)ccc21` was “inactive”; that for `CCc1cc(C(=O)Nc2nnc(C3CC3)s2)sc1C` was “inactive”; that for `CCc1cccc(NC(=O)COC(=O)c2cc(=O)c3ccccc3o2)c1` was 14.1 µM (active).
Regarding `O=C1CSC2(C(=O)N(Cc3ccccc3)c3ccccc32)N1c1cccc(F)c1` (stereo unspecified), the Potency result was “inactive”.
Turning to `O=C(c1ccncc1)N1CCN(S(=O)(=O)c2cccc([N+](=O)[O-])c2)CC1`, the Potency entry is “inactive”.
Still for that read-out and setting: the value for `N#CC1=C(N)Oc2c(sc3ccccc23)C1c1ccco1` (stereo unspecified) was 3.16 µM (active); that for `O=C1/C(=C/c2cccs2)CCC1C1CCCC1` (stereo unspecified) was “inactive”; that for `O=C(Nc1nnc(C2CC2)s1)c1cc(Cl)sc1Cl` was 20 µM (active).
Still for that read-out and setting: the value for `Cc1ccc(C)c(N2CCN(C(c3ccccc3)c3nnc(-c4ccccc4)o3)CC2)c1` (stereo unspecified) was “inactive”.
Same read-out and setting: the value for `O=C(NCc1ccc2c(c1)CCN2C(=O)c1ccccc1)Nc1cc(F)ccc1F` was “inactive”.
As for `CCCCC1S/C(=N/N=C/c2cccs2)NC1=O` (stereo unspecified), the activation is 2.71% [at 9.22 µM].
In the case of `N#CC(=C1CCCC1)c1nc(-c2ccc(Cl)cc2)cs1`, the Potency result is “inactive”.
Still for that read-out and setting: the value for `CCNC(=O)c1cc2n(n1)CCCN(Cc1ccc(C)cc1)C2=O` was “inactive”; that for `Fc1cccc(-n2ncc3c2ncn2nc(-c4ccccc4Cl)nc32)c1` was “inactive”; that for `Cc1ccc2c(N)c(C(=O)c3ccccc3)sc2n1` was 8.91 µM (active).
Still for that read-out and setting: as for `CCOC(=O)c1ccc(NC(=O)c2csc3c2CCCCC3)cc1`, the entry is “inactive”; as for `Cc1cccc(NC(=O)CSc2nnc(CNC(=O)c3cccc(C)c3)n2-c2ccccc2)c1`, “inactive”.
On the same count and under the same terms, as for `NC(=O)COC(=O)/C=C/c1ccc2ccccc2n1`, the figure is 15.8 µM (active); as for `CCc1ccc2oc(-c3ccc(C)c(NC(=O)/C=C/c4ccco4)c3)nc2c1`, “inactive”; as for `CCN(CC)CCNc1ncnc2c1cnn2-c1cc(Cl)ccc1C`, “inactive”.
Regarding `COC(=O)Cn1c(O)c(N=NC(=O)OC)c2ccccc21`, the Potency result is “inactive”.
`COc1ccccc1-c1nnc(SCC(N)=O)o1`: the Potency entry is “inactive”.
As to `COc1cc(CCN=Cc2ccccc2O)c([N+](=O)[O-])cc1OC`, the Potency entry was “inactive”.
As to `Cc1nnc(NC(=O)/C=C/c2ccco2)s1`, the Potency was 3.55 µM (active).
Same read-out and setting: as for `Cc1cccc(OCC(=O)N(Cc2ccc(C(C)C)cc2)Cc2ccco2)c1C`, the entry is “inactive”.
Still for that read-out and setting: as for `COc1ccc(NC(=O)CCc2nnc3n(CC(C)C)c(=O)c4ccccc4n23)cc1OC`, the entry is “inactive”; as for `CCN1CCN(c2cc(C)c3cc(NC(=O)c4cc(Cl)ccc4OC)ccc3n2)CC1`, “inactive”.
On the same count and under the same terms, as for `O=C(Nc1ccc(OC(F)(F)F)cc1)C1CCCN(S(=O)(=O)c2ccc(Br)s2)C1` (stereo unspecified), the entry is “inactive”; as for `CCc1ccccc1OCC(=O)Nc1nnc(C2CC2)s1`, “inactive”; as for `O=C(CSc1nc2ccc([N+](=O)[O-])cc2[nH]1)c1ccc(Cl)cc1`, 11.2 µM (active).
In the case of `CC1CCCCN1Cc1c(O)ccc2c(=O)c(-c3cccc(Cl)c3)c(C(F)(F)F)oc12` (stereo unspecified), the Potency entry was “inactive”.
On the same count and under the same terms, the value for `O=C(CN1C(=O)COc2ccc(Cl)cc21)Nc1ccc(N2CCOCC2)cc1` was “inactive”.
On the same count and under the same terms, as for `Cc1c2cnn(-c3ccccc3)c(=O)c2c(C)n1C(C)C(=O)Nc1ccc(Br)cc1F` (stereo unspecified), the entry is “inactive”.
Turning to `Fc1ccc(C(Nc2ccc(Cl)c(C(F)(F)F)c2)c2nnc(-c3ccccc3)o2)cc1` (stereo unspecified), the Potency result is “inactive”.
On the same count and under the same terms, the value for `CCCCN(CCCNC(=O)c1cc(Nc2ccccc2OC)nc2ccccc12)c1ccccc1` was “inactive”.
Consider `CC(=O)c1cccc(NC(=O)CSc2nc3c(c(=O)[nH]2)CCC3)c1`, for which the Potency entry is “inactive”.
As for `O=[N+]([O-])c1cccc(C=NN=Cc2ccccc2O)c1`, the Potency was 10 µM (active).
The same measure, in the same setting: as for `CC(Nc1ccc(-c2nc(-c3ccco3)no2)cc1[N+](=O)[O-])c1ccccc1` (stereo unspecified), the entry is “inactive”; as for `Cc1ccc(Cn2c(CCCNC(=O)C3CCCCC3)nc3ccccc32)cc1`, “inactive”; as for `CCN(CC)c1ccc(NC(=O)CN2C(=O)c3cccnc3Oc3ccc(Cl)cc32)c(C)c1`, “inactive”.
The same measure, in the same setting: as for `CC(C)(C)OC(=O)N1CCC(c2c(C(=O)N3CCc4ccccc4C3)cnn2-c2ccc(F)cc2)CC1`, the entry is “inactive”; as for `Cc1cc(NS(=O)(=O)c2ccc(NC(=O)c3ccccc3C)cc2)nc(C)n1`, “inactive”; as for `O=C(Nc1nnc(-c2ccccc2F)s1)c1ccccc1F`, 3.16 µM (active).
Same read-out and setting: the value for `COc1ccc2c(Cl)c(-c3nnco3)sc2c1` was “inactive”.
On to `COc1ccc(-c2nc3scc(CCNS(=O)(=O)c4cc(F)ccc4OC)n3n2)cc1OC`, for which the Potency result was “inactive”.
Regarding `O=S(=O)(c1ccc2nc(NCc3ccccc3Cl)ccc2c1)N1CCCCC1`, the Potency result was “inactive”.
The same measure, in the same setting: the value for `Cc1ccc(-c2noc(-c3nnn(-c4cccc(C(F)(F)F)c4)c3N)n2)cc1` was “inactive”; that for `Brc1ccccc1C1N=C(c2ccccc2)NO1` (stereo unspecified) was 6.31 µM (active); that for `CCOC(=O)c1cccc(NC(=O)c2cc(CN3CCCC3)on2)c1` was “inactive”.
Still for that read-out and setting: as for `CCOc1ccc(-n2c(SCC(=O)NCc3ccccc3)nc3n[nH]c(C)c3c2=N)cc1`, the entry is “inactive”; as for `COc1ccc(-n2c(C)nc3c(cnn3-c3ccc(F)cc3)c2=O)cc1`, “inactive”; as for `CC(OC(=O)CN1C(=O)COc2ccccc21)C(=O)NCc1ccc(F)cc1` (stereo unspecified), “inactive”.
On the same count and under the same terms, the value for `CCS(=O)(=O)N1CCN(C(=O)c2cccs2)CC1` was “inactive”; that for `CCOC(=O)c1ccc(N2C(=O)c3[nH]nc(-c4ccccc4)c3C2c2ccc(C(C)C)cc2)cc1` (stereo unspecified) was “inactive”.
Consider `CCOc1ccc2nc(N3CCCC(C(=O)Nc4cc(C)ccc4C)C3)sc2c1` (stereo unspecified), for which the Potency result is “inactive”.
The same measure, in the same setting: as for `CCC(CC)c1nnc(NC(=O)/C=C/c2ccco2)s1`, the figure is 2.51 µM (active); as for `O=S(=O)(c1ccc(C2CCCCC2)cc1)N1CCN(c2ccc(Cl)c(Cl)c2)CC1`, “inactive”.
Same read-out and setting: as for `COc1ccc(CCNC(=O)CCCn2c(=O)c3ccccc3n(Cc3ccc(F)cc3Cl)c2=O)cc1OC`, the entry is “inactive”.
On the same count and under the same terms, the value for `Cc1ccccc1CS(=O)(=O)CC1Nc2ccc(C(=O)NCc3ccc(Cl)cc3)cc2NC1=O` (stereo unspecified) was “inactive”.
`Cc1cccc2c(=O)cc(CSc3ccccc3NC(=O)C(C)C)[nH]c12`: the Potency result was “inactive”.
The same measure, in the same setting: as for `COc1ccc(Cl)cc1NC(=O)CSc1nc(=O)[nH]c2c1CCCC2`, the entry is “inactive”.
The same measure, in the same setting: as for `Cc1ccccc1OCC(=O)Nc1c(C(=O)Nc2ccccc2F)oc2ccccc12`, the entry is “inactive”; as for `c1ccc(-c2ccnc3nc(-n4cccc4)nn23)cc1`, 12.6 µM (active); as for `C/C=C/C(=O)Nc1nnc(C(C)C)s1`, “inactive”.
Still for that read-out and setting: as for `CC1CCC2(CC1)N=C(c1ccccc1)C(=O)N2CC(=O)Nc1ccc(F)c(Cl)c1` (stereo unspecified), the entry is “inactive”; as for `COC(=O)c1sccc1NC(=O)c1csc2c1CCCC2`, 11.2 µM (active).
Consider `CCc1ccc(N2C(=O)CN(S(=O)(=O)CC)CC2(C)C(=O)NC2CCCCC2)cc1` (stereo unspecified), for which the Potency entry was “inactive”.
Turning to `O=S(=O)(c1cccs1)N1CCc2ccccc2C1`, the Potency entry is “inactive”.
Same read-out and setting: the value for `CCOc1ccccc1C(=O)NC1(C(F)(F)F)C(=O)Nc2c1c(=O)[nH]c(=O)n2-c1ccc(F)cc1` (stereo unspecified) was “inactive”; that for `CC(=O)N1CCN(S(=O)(=O)c2c(F)cc(F)c(Cl)c2F)CC1` was 11.2 µM (active).
Same read-out and setting: the value for `N/C(=N\OS(=O)(=O)c1cccc([N+](=O)[O-])c1)c1ccncc1` was “inactive”; that for `Cn1nc(-c2ccccc2)c(-c2ccccc2)c(C(=O)Nc2ccc(S(N)(=O)=O)cc2)c1=O` was “inactive”; that for `Cc1ccccc1NC(=O)c1cnn(-c2ccccc2)c1NC(=O)c1ccco1` was “inactive”.
The same measure, in the same setting: the value for `CCn1nc(NC(=O)c2ccco2)c2cc3ccc(C)cc3nc21` was “inactive”; that for `CC(C)c1ccc(C2CC(=O)N3CN(C4CCCCC4)CSC3=C2C#N)cc1` (stereo unspecified) was “inactive”.
For the compound `CCc1ccccc1NC(=O)c1ccc(F)c(S(=O)(=O)NC2CCCCCC2)c1`, the Potency result is “inactive”.
Same read-out and setting: the value for `Cc1ccc(-n2c3nc(=O)[nH]c(=O)c-3cc3c(Cl)cccc32)cc1` was “inactive”; that for `O=C(COc1ccccc1F)OCc1cc(=O)n2nc(C3CCCCC3)sc2n1` was “inactive”; that for `CCOC(=O)c1c(NC(C)=O)c2c3c(sc2n1Cc1c(C)cc(C)cc1C)CCCC3` was “inactive”.
Regarding `CC(C)n1c(O)c(N=Nc2ccccn2)c2ccccc21`, the Potency was 12.6 µM (active).
Still for that read-out and setting: as for `CCC(CC)c1nnc(NC(=O)C2CCN(C(=O)c3ccco3)CC2)s1`, the entry is “inactive”; as for `COc1ccccc1N1CCN(S(=O)(=O)CCNC(=O)COc2ccc(F)cc2)CC1`, “inactive”.
The same measure, in the same setting: as for `Cc1ccc(-c2csc(C(C#N)=C(O)CN3CCN(C(=O)c4ccco4)CC3)n2)cc1`, the entry is “inactive”.
For the compound `CCOc1cc(-c2nnc(SCC(=O)NC3CCCCC3)nc2-c2ccc(OC)c(OCC)c2)ccc1OC`, the Potency entry was “inactive”.
On the same count and under the same terms, as for `CNc1ccc(-c2nc(-c3ccccc3C)no2)cc1[N+](=O)[O-]`, the entry is “inactive”; as for `S=c1[nH]nc(-c2cc(-c3ccsc3)n[nH]2)n1-c1ccccc1`, 8.91 µM (active).
Same read-out and setting: as for `CCC(CC)c1nnc(NC(=O)C2=COCCO2)s1`, the entry is “inactive”; as for `O=C(OCC#CCSc1nnc(-c2ccncc2)o1)c1sc2ccccc2c1Cl`, “inactive”; as for `Cc1ccc2cccc(NC(=O)c3cccc4ccccc34)c2n1`, “inactive”.
Turning to `COc1ccc(-n2c(=O)c3ccccc3n(Cc3ccccc3Cl)c2=O)cc1`, the Potency result is “inactive”.
Still for that read-out and setting: as for `CCCOC(=O)c1c(NC(=O)c2cc3nc(-c4ccc(OC)cc4)cc(C(F)(F)F)n3n2)sc2c1CCCC2`, the entry is “inactive”.
Same read-out and setting: as for `O=C(Nc1cccc(Cl)c1)c1csnn1`, the entry is “inactive”.
